D1 mod: D1 CRE-luciferase signal change, two-sided – cell-based, HEK293 D1, dopamine EC30, D1 allosteric modulator project, primary screen; dopamine EC30 potentiation; actives deviate in either direction; D(1A) dopamine receptor (Homo sapiens), P21728; B-score at 10 µM; 58,000 tested, 5.9% active;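 active = luminescence count or its row- and column-corrected plate score outside the 99.7% band of the plate's sample wells, on either side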
DAT uptake mod: changed hDAT dopamine uptake under cocaine IC80, either direction, primary screen, cocaine antagonist project, cell-based, LLC-PK1 hDAT, [14C]-dopamine uptake, MLSMR | Sodium-dependent dopamine transporter (Homo sapiens), Q01959 | LLC-PK1 hDAT cells, [14C]-dopamine uptake with cocaine IC80; actives deviate in either direction | B-score at 10 µM | 110,000 tested, 1.3% active | AID 449768, 2010;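 active = Z score or B-score, a plate-position-corrected score, falls beyond the plate's 99.7% confidence bounds, in either direction; inactive = both scores lie inside the 99.7% bounds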;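 note: scored against the spread of the other compound wells on the same plate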
PLAP act: PLAP enzyme activators, biochemical, luminescence, HTS. Alkaline phosphatase, placental type (Homo sapiens), P05187. purified PLAP enzyme, luminescent substrate read-out; stronger effect = higher value. activation fold at 20 µM. 96,000 tested, 1.2% active; in the data active = activation fold above about 2
TNAP act DEA: human TNAP enzyme activators, primary screen, biochemical, luminescent, intermediate phosphate acceptor level; Alkaline phosphatase, tissue-nonspecific isozyme (Homo sapiens), P05186; 64,000 tested, under 10 active; AID 813, 2007; activation factor at 20 µM; purified TNAP, CDP-star luminescence, 100 mM DEA, 30 min; stronger effect = higher value; scale: 0 levamisole-inhibited, 1 vehicle-only enzyme;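 active = activation factor of at least 2 at 20 µM, relative to controls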
HePTP inhibitor: inhibitors of human HePTP phosphatase, primary screen, biochemical, absorbance, leukemia target; recombinant HePTP phosphatase activity, OD absorbance; inhibition, % at 20 µM; 110,000 tested, 0.64% active; AID 521, 2006; in the data active = inhibition above about 50%;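 note: plate controls were vehicle for no effect and reference inhibitor for full effect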
Target sequence (P35236 whole entry, looked up): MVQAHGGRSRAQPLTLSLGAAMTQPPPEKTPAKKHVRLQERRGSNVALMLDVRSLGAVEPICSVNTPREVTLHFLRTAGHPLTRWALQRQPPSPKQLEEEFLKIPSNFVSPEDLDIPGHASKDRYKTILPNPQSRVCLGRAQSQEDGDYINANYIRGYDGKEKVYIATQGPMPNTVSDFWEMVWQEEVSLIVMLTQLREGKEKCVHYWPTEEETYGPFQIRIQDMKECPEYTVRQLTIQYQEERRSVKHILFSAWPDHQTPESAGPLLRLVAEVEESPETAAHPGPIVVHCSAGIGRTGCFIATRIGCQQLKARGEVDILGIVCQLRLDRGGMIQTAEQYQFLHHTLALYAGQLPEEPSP
Candida biofilm: clotrimazole potentiators killing Candida biofilms, primary screen, with clotrimazole, Alamar Blue; C. albicans biofilm + clotrimazole; inhibition, % at 6 µM; 85,000 tested, 0.14% active;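 active = inhibition above 20%; inactive = inhibition below 20%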;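 note: preformed 24 hr biofilms exposed to compound for 48 hr; 0% = biofilm without compound and 100% = blank killed by clotrimazole plus chlorhexidine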
The depositor's hits bear a star; nt = no result shown. Only a selection was taken, and hits are over-represented in it overall.

SMILES	D1 mod	DAT uptake mod	PLAP act	TNAP act DEA	HePTP inhibitor	Candida biofilm
Cc1nc2ccc(NC(=O)Cc3ccsc3)cc2s1	nt	0.183	0.8	nt	nt	4.6
O=C(COc1cccc2ccccc12)NNC(=O)C1CCCO1 (stereo not drawn)	nt	-0.052	2.2*	nt	-7.3	nt
O=C(CNC(=O)c1ccccc1)c1ccc(Cl)cc1	nt	nt	nt	nt	8.9	nt
Cc1ccc(-c2nn(-c3ccccc3)cc2C(=O)N2CCOCC2)cc1	-4.04*	0.578	1.6	0.9	-0.3	9.2
COc1ccc(C2C(C(=O)/C=C/c3ccccc3)=C(O)C(=O)N2CCCCCC(=O)O)cc1OC (stereo not drawn)	nt	nt	nt	nt	-0.8	nt
O=C(COc1ncnc2ccc(Br)cc12)NCc1ccc2c(c1)OCO2	nt	-8.86*	0.9	nt	nt	nt
CCCCCN(C(=O)CN(C)Cc1ccc(OC)cc1OC)c1c(N)n(CCCC)c(=O)[nH]c1=O	nt	-0.193	2.4*	nt	nt	nt
Cc1nn(Cc2ccc(Cl)cc2)c(C)c1N	nt	0.19	nt	nt	nt	7.1
O=P(CCCCCCCCCP(=O)(c1ccccc1)c1ccccc1)(c1ccccc1)c1ccccc1	nt	2.91*	nt	nt	nt	nt
COC(=O)C1=C(C)NC(=O)/C1=C\c1ccc(OC)cc1	nt	nt	nt	nt	6.0	nt
Cc1ccc(C)c(S(=O)(=O)C(C#N)c2nc3ccccc3nc2N2CCCC2)c1 (stereo not drawn)	-1.84	0.624	1.2	0.9	-5.4	5.6
CCCCCCn1c(N(CC)CC)nc2c1c(=O)[nH]c(=O)n2C	1.91	0.601	1	1	0.1	5.4
COc1cccc(N2CC(O)=C(c3nc4ccccc4c(=O)[nH]3)C2=N)c1	nt	0.259	1.4	0.9	-1.6	6.3
CN1CCN(C2=C(Cl)C(=O)N(c3cccc(Cl)c3)C2=O)CC1	-0.209	-0.00723	1.2	0.8	16.5	6.0
Cc1ccc(S(=O)(=O)NC(Cc2ccccc2)C(=O)Nc2ccc(F)cc2)cc1 (stereo not drawn)	nt	nt	nt	nt	3.1	nt
COc1cc2c(cc1NC(=O)Cc1ccc(OC)c(OC)c1)oc1ccccc12	nt	nt	nt	nt	-3.5	nt
COc1ccc(Cn2nnnc2C(c2ccccc2)N2CCN(C3CCCC3)CC2)cc1 (stereo not drawn)	0.00511	0.0404	2*	1	-1.1	0.7
CCOc1nc(NCc2ccco2)nc(Nc2ccccc2F)n1	nt	0.385	nt	nt	nt	7.1
C=CS(=O)(=O)c1ccc(Oc2ccc(S(=O)(=O)C=C)cc2)cc1	-4.79*	nt	nt	0.9	7.4	nt
CC(=O)c1ccccc1OCCCN1CCCCC1	-4.44*	0.246	1.1	1	6.8	1.3
COc1ccccc1OCCCOc1c(Cl)cccc1Cl	nt	nt	nt	nt	-10.5	nt
COc1cccc(CNC(=O)C2CCN(Cc3cnn(-c4ccccc4)c3-n3cccc3)CC2)c1	-0.00198	-0.0636	2.2*	1.1	-3.6	8.6
O=C(Nc1ncccn1)c1ccc(Cl)s1	nt	nt	nt	nt	-0.6	nt
COc1cc(C(c2c(C)[nH][nH]c2=O)c2c(C)[nH][nH]c2=O)ccc1OC(=O)c1cccc([N+](=O)[O-])c1	nt	0.0214	1.2	nt	nt	nt
CCCCNC(=O)c1cn(-c2ccccc2)nc1-c1ccccc1	nt	nt	nt	nt	-4.4	nt
SMILES	D1 mod	DAT uptake mod	PLAP act	TNAP act DEA	HePTP inhibitor	Candida biofilm
COCCn1c(C)cc(C(=O)CSc2nnc(C)s2)c1C	-7.8*	-0.735	0.9	0.9	2.2	3.1
Brc1ccc(-c2nnc3n2CCCCC3)cc1	nt	-0.0272	0.9	nt	nt	5.8
CCC1(CC)Cc2ccccc2-c2nc(NCCO)[nH]c(=O)c21	nt	-2.74*	nt	nt	nt	-0.9
CCOc1ccc(N(CC(=O)NCc2ccc(Cl)cc2)S(=O)(=O)c2ccc(Br)cc2)cc1	nt	nt	nt	nt	102.8*	nt
O=C(NCCCN1CCc2ccccc2C1)Nc1ccc(Cl)cc1	nt	-2.52*	1.1	nt	nt	4.1
O=C(CSc1nc2ccsc2c(=O)n1Cc1ccccc1)NCc1ccco1	-2.23*	-0.0983	1	0.9	0.9	9.7
Nc1cccc(-c2nc3ccc(N)cc3s2)c1	-4.68*	1.3	1	0.8	3.1	3.3
COc1ccccc1OCC(=O)Nc1ccc(S(=O)(=O)Nc2nc(C)cc(C)n2)cc1	0.114	3.53*	1.3	0.8	5.8	5.7
O=C(c1ccccc1Cl)N1CCN(c2nc(-c3ccccc3)c3cc(Br)ccc3n2)CC1	nt	nt	nt	nt	6.3	nt
O=C(c1sc2ccccc2c1Cl)N1CCN(Cc2ccccc2)CC1	nt	nt	nt	nt	102.7*	nt
CCOc1ccc2[nH]c(=O)c(C(c3nnnn3Cc3ccco3)N3CCCC(C)C3)cc2c1 (stereo not drawn)	-0.495	2.49*	1.7	0.9	1.8	9.8
